Counter-ions that a name gives are not always drawn.
What was measured:
Assay in all cases: phenotypically active (imaging signature differs from DMSO and reproducible) at any of 0.3-9 uM (binary (1 = active, 0 = inactive)); higher = active
Details in all cases: treatment time: 24 h
[1] = system: A549-ACTB-RAB5A
Summary of the method: (§1)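 Four wells per concentration (0.3, 1, 3 or 9 µM) were treated for 24 h in each of fifteen gene-edited reporter lines from A549, HepG2 and WPMY1 cells, then imaged live. After normalising live-cell features to solvent control wells, deviation was defined as ≥3 of 4 wells lying past the 95th percentile of control Euclidean distances. Reproducibility was defined as a median replicate Pearson correlation above the 95th percentile of non-replicates. Both had to hold for phenotypic activity.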

[2] = system: A549-CANX-COX4
Summary of the method: as §1

[3] = system: A549-GM130-SQSTM1
Summary of the method: as §1

[4] = system: A549-TP53BP1-CLTA
Summary of the method: as §1

[5] = system: A549-TUBA1B-RELA
Summary of the method: as §1

[6] = system: HepG2-ACTB-RAB5A
Summary of the method: as §1

[7] = system: HepG2-CANX-COX4
Summary of the method: as §1

[8] = system: HepG2-GM130-SQSTM1
Summary of the method: as §1

[9] = system: HepG2-TP53BP1-CLTA
Summary of the method: as §1

[10] = system: HepG2-TUBA1B-RELA
Summary of the method: as §1

[11] = system: WPMY1-ACTB-RAB5A
Summary of the method: as §1

[12] = system: WPMY1-CANX-COX4
Summary of the method: as §1

[13] = system: WPMY1-GM130-SQSTM1
Summary of the method: as §1

[14] = system: WPMY1-TP53BP1-CLTA
Summary of the method: as §1

[15] = system: WPMY1-TUBA1B-RELA
Summary of the method: as §1

Measured: phenotypically active

N=C(N)Nc1nc(CSCCC(=N)NS(N)(=O)=O)cs1 [famotidine]
inactive: [1] 0 | [2] 0 | [3] 0 | [4] 0 | [5] 0 | [6] 0 | [7] 0 | [8] 0 | [9] 0 | [10] 0 | [11] 0 | [12] 0 | [13] 0 | [14] 0 | [15] 0

CC(C)[C@H]1CC[C@H](C(=O)N[C@H](Cc2ccccc2)C(=O)O)CC1 [nateglinide]
inactive: [1] 0 | [2] 0 | [3] 0 | [4] 0 | [5] 0 | [6] 0 | [7] 0 | [8] 0 | [9] 0 | [10] 0 | [11] 0 | [12] 0 | [13] 0 | [14] 0 | [15] 0

Cc1c(-c2cnccn2)ssc1=S [Oltipraz]
inactive: [1] 0 | [2] 0 | [3] 0 | [4] 0 | [5] 0 | [6] 0 | [7] 0 | [8] 0 | [9] 0 | [10] 0 | [11] 0 | [12] 0 | [13] 0 | [14] 0 | [15] 0

COc1ccc([C@@H]2Sc3ccccc3N(CCN(C)C)C(=O)[C@@H]2OC(C)=O)cc1 [diltiazem]
inactive: [1] 0 | [2] 0 | [3] 0 | [4] 0 | [5] 0 | [6] 0 | [7] 0 | [8] 0 | [9] 0 | [10] 0 | [11] 0 | [12] 0 | [13] 0 | [14] 0 | [15] 0

CC(C)(Oc1ccc(C2CC2(Cl)Cl)cc1)C(=O)O (stereo not given) [ciprofibrate]
inactive: [1] 0 | [2] 0 | [3] 0 | [4] 0 | [5] 0 | [6] 0 | [7] 0 | [8] 0 | [9] 0 | [10] 0 | [11] 0 | [12] 0 | [13] 0 | [14] 0 | [15] 0

CN(C(=O)CCCOc1ccc2[nH]c(=O)ccc2c1)C1CCCCC1 [Cilostamide]
inactive: [1] 0 | [2] 0 | [3] 0 | [4] 0 | [5] 0 | [6] 0 | [7] 0 | [8] 0 | [9] 0 | [10] 0 | [11] 0 | [12] 0 | [13] 0 | [14] 0 | [15] 0

CCc1cc2c(=O)c(-c3nc4ccccc4s3)coc2c(CN2CCCCC2)c1O
inactive: [1] 0 | [2] 0 | [3] 0 | [4] 0 | [5] 0 | [6] 0 | [7] 0 | [8] 0 | [9] 0 | [10] 0 | [11] 0 | [12] 0 | [13] 0 | [14] 0 | [15] 0

C=C(C)[C@@H]1CC[C@]2(CO)CC[C@]3(C)[C@H](CC[C@@H]4[C@@]5(C)CC[C@H](O)C(C)(C)[C@@H]5CC[C@]43C)[C@@H]12 [Betulin]
inactive: [1] 0 | [2] 0 | [3] 0 | [4] 0 | [5] 0 | [6] 0 | [7] 0 | [8] 0 | [9] 0 | [10] 0 | [11] 0 | [12] 0 | [13] 0 | [14] 0 | [15] 0

O=C(NCCO)c1cc(C(=O)NCCO)cc(C(=O)NCCO)c1
inactive: [1] 0 | [2] 0 | [3] 0 | [4] 0 | [5] 0 | [6] 0 | [7] 0 | [8] 0 | [9] 0 | [10] 0 | [11] 0 | [12] 0 | [13] 0 | [14] 0 | [15] 0

CCC(=C(CC)c1ccc(O)cc1)c1ccc(O)cc1 (stereo in doubt) [diethylstilbestrol]
inactive: [1] 0 | [2] 0 | [3] 0 | [4] 0 | [5] 0 | [6] 0 | [7] 0 | [8] 0 | [9] 0 | [10] 0 | [11] 0 | [12] 0 | [13] 0 | [14] 0 | [15] 0

Cc1cc(C)nc(SCC(=O)Nc2ncc(Cc3cccc4ccccc34)s2)n1
inactive: [1] 0 | [2] 0 | [3] 0 | [4] 0 | [5] 0 | [6] 0 | [7] 0 | [8] 0 | [9] 0 | [10] 0 | [11] 0 | [12] 0 | [13] 0 | [14] 0 | [15] 0

Clc1cccc(Nc2nnc(-c3ccccc3)c3ccccc23)c1
inactive: [1] 0 | [2] 0 | [3] 0 | [4] 0 | [5] 0 | [6] 0 | [7] 0 | [8] 0 | [9] 0 | [10] 0 | [11] 0 | [12] 0 | [13] 0 | [14] 0 | [15] 0

O=c1[nH]cnc2ccccc12
inactive: [1] 0 | [2] 0 | [3] 0 | [4] 0 | [5] 0 | [6] 0 | [7] 0 | [8] 0 | [9] 0 | [10] 0 | [11] 0 | [12] 0 | [13] 0 | [14] 0 | [15] 0

COc1ccc(C(=O)C2CCN(CC(=O)N(Cc3nc4c(c(=O)[nH]3)COCC4)CC3CC3)CC2)cc1
inactive: [1] 0 | [2] 0 | [3] 0 | [4] 0 | [5] 0 | [6] 0 | [7] 0 | [8] 0 | [9] 0 | [10] 0 | [11] 0 | [12] 0 | [13] 0 | [14] 0 | [15] 0

CC1=CC(=O)CC(C)(C)C1(O)/C=C/C(C)=C\C(=O)O (mixture of isomers) [(+/-)-2-cis-4-trans-Abscisic acid]
inactive: [1] 0 | [2] 0 | [3] 0 | [4] 0 | [5] 0 | [6] 0 | [7] 0 | [8] 0 | [9] 0 | [10] 0 | [11] 0 | [12] 0 | [13] 0 | [14] 0 | [15] 0

CCc1ccc(CCOc2ccc(CC3SC(=O)NC3=O)cc2)nc1 (stereo not given) [Pioglitazone hydrochloride]
inactive: [1] 0 | [2] 0 | [3] 0 | [4] 0 | [5] 0 | [6] 0 | [7] 0 | [8] 0 | [9] 0 | [10] 0 | [11] 0 | [12] 0 | [13] 0 | [14] 0 | [15] 0

CCN(CC)C(C)CN1c2ccccc2Sc2ccccc21 (stereo not given) [profenamine]
inactive: [1] 0 | [2] 0 | [3] 0 | [4] 0 | [5] 0 | [6] 0 | [7] 0 | [8] 0 | [9] 0 | [10] 0 | [11] 0 | [12] 0 | [13] 0 | [14] 0 | [15] 0

CCCc1nc(C(C)(C)O)c(C(=O)OCc2oc(=O)oc2C)n1Cc1ccc(-c2ccccc2-c2nnn[nH]2)cc1 [olmesartan-medoxomil]
inactive: [1] 0 | [2] 0 | [3] 0 | [4] 0 | [5] 0 | [6] 0 | [7] 0 | [8] 0 | [9] 0 | [10] 0 | [11] 0 | [12] 0 | [13] 0 | [14] 0 | [15] 0

CO[C@H]1C=CO[C@@]2(C)Oc3c(C)c(O)c4c(O)c(c5c(nc6cc(C)ccn65)c4c3C2=O)NC(=O)C(C)=CC=C[C@H](C)[C@H](O)[C@@H](C)[C@@H](O)[C@@H](C)[C@H](OC(C)=O)[C@@H]1C [Rifaximin]
inactive: [1] 0 | [2] 0 | [3] 0 | [4] 0 | [5] 0 | [6] 0 | [7] 0 | [8] 0 | [9] 0 | [10] 0 | [11] 0 | [12] 0 | [13] 0 | [14] 0 | [15] 0

CCC1(C)OC(=O)N(C)C1=O (stereo not given) [paramethadione]
inactive: [1] 0 | [2] 0 | [3] 0 | [4] 0 | [5] 0 | [6] 0 | [7] 0 | [8] 0 | [9] 0 | [10] 0 | [11] 0 | [12] 0 | [13] 0 | [14] 0 | [15] 0

CC(c1cc2ccccc2s1)N(O)C(N)=O (stereo not given) [zileuton]
inactive: [1] 0 | [2] 0 | [3] 0 | [4] 0 | [5] 0 | [6] 0 | [7] 0 | [8] 0 | [9] 0 | [10] 0 | [11] 0 | [12] 0 | [13] 0 | [14] 0 | [15] 0

O=C(Nc1cc(C(F)(F)F)cc(C(F)(F)F)c1)c1cnc(Cl)nc1C(F)(F)F
inactive: [1] 0 | [2] 0 | [3] 0 | [4] 0 | [5] 0 | [6] 0 | [7] 0 | [8] 0 | [9] 0 | [10] 0 | [11] 0 | [12] 0 | [13] 0 | [14] 0 | [15] 0

O=C(Nc1cccnn1)N1CCN(c2nccc(-c3ccc(F)c(F)c3)n2)CC1
inactive: [1] 0 | [2] 0 | [3] 0 | [4] 0 | [5] 0 | [6] 0 | [7] 0 | [8] 0 | [9] 0 | [10] 0 | [11] 0 | [12] 0 | [13] 0 | [14] 0 | [15] 0

O=S(=O)(N[C@H](CO)C(C(F)(F)F)C(F)(F)F)c1ccc(Cl)s1 [begacestat]
inactive: [1] 0 | [2] 0 | [3] 0 | [4] 0 | [5] 0 | [6] 0 | [7] 0 | [8] 0 | [9] 0 | [10] 0 | [11] 0 | [12] 0 | [13] 0 | [14] 0 | [15] 0

Cc1nc(=O)c2c([nH]1)CCSC2
inactive: [1] 0 | [2] 0 | [3] 0 | [4] 0 | [5] 0 | [6] 0 | [7] 0 | [8] 0 | [9] 0 | [10] 0 | [11] 0 | [12] 0 | [13] 0 | [14] 0 | [15] 0

O=C(Nc1c(Cl)cncc1Cl)c1ccc(OC(F)F)c(OCC2CC2)c1 [roflumilast]
inactive: [1] 0 | [2] 0 | [3] 0 | [4] 0 | [5] 0 | [6] 0 | [7] 0 | [8] 0 | [9] 0 | [10] 0 | [11] 0 | [12] 0 | [13] 0 | [14] 0 | [15] 0

CC(C)N(CCC(=O)c1ccc2ccccc2c1)Cc1ccccc1
inactive: [1] 0 | [2] 0 | [3] 0 | [4] 0 | [5] 0 | [6] 0 | [7] 0 | [8] 0 | [9] 0 | [10] 0 | [11] 0 | [12] 0 | [13] 0 | [14] 0 | [15] 0

Source: the supplement of paper PMC7411054
